VP16 counter – counter-screen for ROR gamma inhibitors: Gal4-VP16 reporter. AID 2546. Drosophila S2 Gal4-VP16 UAS-luciferase, luminescence, 20 h. 310,000 tested, 3.5% active. Potency, µM (series often up to 53.6 µM), for the others: at the highest dose activity, negative = inhibition, most hits filed as inhibitors;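 note: Gal4-VP16 expression switched on by copper sulfate through the metallothionein promoter; potency is the fitted concentration of half-maximal effect; % is set by controls: 0 for no effect and ±100 for the full control effect; nearly all actives have a fitted effect of over 50% in size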
p53 reactivation – mutant p53 re-activation in reporter cells; H1299 p53-A138V BP100-luciferase reporter, luminescence, 24 h; Potency, µM (top dose mostly 92.2 µM), without a hit: at the top dose activity change, positive = activation, most hits filed as activators; 320,000 tested, 0.063% active; AID 504706; note: potency is the fitted concentration of half-maximal effect; % of control where 0% means no effect; nearly all actives have a fitted effect of over 45% in size
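p53-null H1299 cells stably carrying temperature-sensitive p53-A138V and a BP100-luciferase reporter were pinned with compounds (4-point, 1:5 series) and held 24 hrs at 37 deg C. Luminescence was read 10 min after detection reagent.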
RORg inh – blocks mouse ROR gamma transcriptional activity | Drosophila S2 Gal4-RORgamma UAS-luciferase reporter, 20 h | Potency, µM (top dose mostly 53.6 µM), for the others: top-dose activity change, negative = inhibition, actives largely listed as inhibitors | 310,000 tested, 5.4% active | AID 2551; note: potency is the fitted concentration of half-maximal effect; % is set by controls: 0 for no effect and ±100 for the full control effect; nearly all actives have a fitted effect of over 60% in size
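ROR gamma transcriptional activity was tracked as Gal4-UAS luciferase output in stably transfected Drosophila Schneider cells, with compound added 1 hr before 700 uM copper sulfate induction and a 20 hr ambient-temperature incubation.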
Six1-Eya2 blk – inhibitors of human Six1/Eya2 interaction; Q15475+O00167; AlphaScreen GST-Six1/His-Eya2 binding, biochemical; hits give low values; activity change, % (concentration not given with the values); 360,000 tested, 0.56% active; in the data active = activity change below about -65%; inconclusive = mostly about -30% to -63%; note: % is set by controls: 0 for no effect and ±100 for the full control effect
Target sequence (O00167 whole entry, looked up): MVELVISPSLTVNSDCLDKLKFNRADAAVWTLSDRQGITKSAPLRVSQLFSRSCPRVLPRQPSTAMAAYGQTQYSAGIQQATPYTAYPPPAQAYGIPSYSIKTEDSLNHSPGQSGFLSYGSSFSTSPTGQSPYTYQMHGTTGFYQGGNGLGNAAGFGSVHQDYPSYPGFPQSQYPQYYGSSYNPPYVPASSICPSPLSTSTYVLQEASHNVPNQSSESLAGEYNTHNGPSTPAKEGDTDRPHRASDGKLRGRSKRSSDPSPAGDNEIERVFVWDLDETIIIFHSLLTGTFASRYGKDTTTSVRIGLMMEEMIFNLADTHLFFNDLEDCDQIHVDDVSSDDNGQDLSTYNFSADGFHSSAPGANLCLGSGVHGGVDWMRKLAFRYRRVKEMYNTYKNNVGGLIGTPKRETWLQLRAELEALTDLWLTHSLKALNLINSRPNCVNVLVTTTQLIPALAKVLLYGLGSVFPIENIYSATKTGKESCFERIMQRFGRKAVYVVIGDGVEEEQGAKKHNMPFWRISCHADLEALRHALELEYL
Target sequence (Q15475 whole entry, looked up): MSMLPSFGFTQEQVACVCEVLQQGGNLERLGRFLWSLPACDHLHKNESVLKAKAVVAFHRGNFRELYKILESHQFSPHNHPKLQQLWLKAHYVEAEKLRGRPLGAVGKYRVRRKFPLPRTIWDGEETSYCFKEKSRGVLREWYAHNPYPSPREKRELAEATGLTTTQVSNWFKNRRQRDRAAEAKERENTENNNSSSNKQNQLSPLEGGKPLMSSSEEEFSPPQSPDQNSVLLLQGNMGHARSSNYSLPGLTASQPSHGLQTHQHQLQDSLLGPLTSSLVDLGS
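AlphaScreen luminescence read after one hour at 37 °C in darkness. Pin-transferred compounds met GST-Six1 and His-Eya2 protein (5X stock 250 nM/500 nM) plus glutathione donor and Ni-chelate acceptor beads (5X, 50 ug/mL).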
CtBP-E1A blk – blocks the CtBP interaction with E1A; 340,000 tested, 0.49% active; AlphaScreen GST-E1A/His-CtBP binding, 1536-well; hits give low values; activity change, % (concentration not given with the values); in the data active = activity change below about -65%; inconclusive = mostly about -30% to -63%; note: % is set by controls: 0 for no effect and ±100 for the full control effect
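GST-E1A and His-tagged CtBP (125 nM each as 5X stock) were preincubated with pin-transferred compound for 2 h at 37 °C in the dark, then glutathione donor and nickel acceptor beads were added for 1 h before AlphaScreen reading.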
Numbers without * were called inactive; ? = inconclusive; . = no result given; [ ] = another dose, or the depositor's remark. Only some compounds are listed: those with a hit (about 5.4% of all), similar ones and a draw of the others. Unless noted, calls come from the whole dose curve; as a rule, active = well fitted curve in the direction sought with a large enough effect; inconclusive = small, poorly fitted or top-dose-only effect, or another doubt; inactive = no such curve, though single readings can be large; an effect the other way counts as inactive or inconclusive.

SMILES	VP16 counter	p53 reactivation	RORg inh	Six1-Eya2 blk	CtBP-E1A blk
COc1ccc(O)c(/C=N/NC(=O)c2cccc(N3CCCC3=O)c2)c1	3.5µM*	25%	3.5µM*	?	?
O=c1c2ccccc2nc2c3ccccc3c(NCCN3CCOCC3)nn12	20µM*	-1%	13µM*	.	.
O=C(Nc1nccs1)c1cccc(N2C(=O)c3cccc4c([N+](=O)[O-])ccc(c34)C2=O)c1	7.1µM*	1%	7.1µM*	2	-2
CN(C)C(CNc1ccc(C(F)(F)F)cc1[N+](=O)[O-])c1ccccc1 (stereo unspecified)	0%	30%	0%	?	-29
O=c1c2ccccc2[nH]c(=S)n1CCC1=CCCCC1	1.4µM*	12%	1.6µM*	2	5
Cc1cccc2sc(NC(=O)C3CSC4(C)CCC(=O)N34)nc12 (stereo unspecified)	2%	-50%	-25%	0	2
COc1cccc(NC(=O)Nc2ccc3c(c2)nc(C)n3C)c1	11µM*	3%	8.9µM*	8	-4
O=C(NC(C(=O)O)c1ccccc1)c1ccc(S(=O)(=O)N2CCOCC2)cc1 (stereo unspecified)	0%	0%	10%	5	-3
O=C(O)c1cccc(S(=O)(=O)Nc2ccc3c(c2)CCC3)c1	10µM*	-4%	?	4	-3
NC(=S)N/N=C/c1ccccc1[N+](=O)[O-]	?	2%	-5%	2	2
COc1ccc(OCC(=O)Nc2ccc(NC(=O)c3cccs3)c(OC)c2)cc1	-17%	-10%	-2%	6	3
Cc1cc(C(=O)COC(=O)c2ccc[nH]c2=O)c(C)n1CCc1ccc(F)cc1	-6%	2%	-12%	4	2
CCSc1nnc(NC(=O)C(CC)(C(F)(F)F)C(F)(F)F)s1	16µM*	1%	10µM*	-1	2
COC(=O)c1ccc(C(NC(=O)OCc2ccccc2)/C(=C/[C@@H](C)C(=O)NC2CCCCC2)c2cccnc2)cc1 (stereo partly specified)	1%	.	?	.	.
CC1=C(C(=O)OCc2ccccc2)C(c2ccccc2Cl)NC(=O)N1CCCCCC(=O)O (stereo unspecified)	-10%	.	1.8µM*	0	-1
O=C(c1cc(-c2cccc(O)c2)on1)N1CCCCC1	-18%	11%	0.71µM*	5	-11
COc1ccc(OC)c(C2C(C(N)=O)=C(C)Nc3nc(-c4cccc(Cl)c4)nn32)c1 (stereo unspecified)	18µM*	-20%	?	0	0
Cc1cc(NC(=O)C(C)SCC(=O)N(C)CC(=O)Nc2ccc(Br)cc2C)no1 (stereo unspecified)	13µM*	-3%	13µM*	-3	-8
COc1ccc(/C=N/N=C2/NC(=O)C(CC(=O)O)S2)cc1OS(=O)(=O)c1ccccc1 (stereo unspecified)	1%	1%	0%	8	-6
COc1ccc(NC(=O)O/N=C/c2c(C)nn(C(C)(C)C)c2C)cc1	11µM*	4%	2.5µM*	4	.
O=C(CC(Sc1ccc(Br)cc1)C(=O)O)c1ccc(Br)cc1 (stereo unspecified)	?	?	14µM*	.	.
O=C(O)c1ccc(/C=N/n2cc(-c3ccccc3)[nH]c2=S)cc1	-9%	-1%	-41%	-9	.
CCc1ccccc1NC(=S)NNC(=O)c1ccccc1Cl	-16%	15%	?	1	.
O=C(NC(=S)NNC(=O)c1ccccc1O)c1ccco1	3.5µM*	16%	-19%	-91*	-7
CC(C)=CCC/C(C)=C\COc1c2ccoc2cc2oc(=O)ccc12	12%	.	32%	.	.
SMILES	VP16 counter	p53 reactivation	RORg inh	Six1-Eya2 blk	CtBP-E1A blk
Cc1c(NC(=O)CSC(=S)N2CCCC2)c(=O)n(-c2ccccc2)n1C	.	-1%	.	2	14
CC(C)(C)n1ncc2c(=O)n(Cc3cccc(Cl)c3)cnc21	0%	4%	39%	-4	8
O=c1c(-c2cccc(F)c2)nc2cncnc2n1-c1ccccc1	-3%	.	2%	.	.
Cc1ccc(NS(=O)(=O)c2cc(Br)cnc2N)c(Cl)c1	-9%	-3%	-1%	-3	-11
CC(C)CC(NC(=O)c1ccc(Cl)cc1)C(=O)OCC(=O)c1ccc2c(c1)NC(=O)CO2 (stereo unspecified)	7.1µM*	-13%	11µM*	-2	5
Cc1ccc(C(NC(=O)N2CCCCC2)=C(Cl)Cl)cc1F	7.1µM*	-8%	11µM*	11	16
CC(C)Cc1nc(N2CCN(C(=O)c3ccccc3)CC2)c(C#N)c2c1CCC2	40µM*	21%	35µM*	-7	0
Cc1noc(NS(=O)(=O)c2ccc(N/C=C/C(=O)c3ccc(F)cc3)cc2)c1C	-3%	24%	8%	-21	.
COc1ccc(NC(=O)c2cc(S(=O)(=O)Nc3ccc(OC)cc3)cs2)cc1	11µM*	-1%	1%	-4	.
CCC(=O)N1CCCC1(C)C(=O)Nc1ccc(C)c(C)c1 (stereo unspecified)	.	.	.	-2	7
CCOc1ccc2nc(NC(=S)NCc3ccccc3)sc2c1	2.8µM*	11%	2.2µM*	-5	-9
COCCCNC(=S)NCCNc1nc2cc(C)cc(C)c2cc1C#N	?	-1%	8.9µM*	-10	-5
CO/N=C\CC(=O)Nc1ccc(Cl)cc1Cl	-10%	9%	-1%	-1	0
COc1ccccc1NC(=O)CC(=O)CSc1nnc(-c2ccc(C)cc2)n1-c1ccccc1	10µM*	-6%	7.1µM*	-1	0
CC(=O)Nc1ccc(CN2CCCC(C(=O)c3ccc(C(F)(F)F)cc3)C2)cc1 (stereo unspecified)	3%	-2%	30%	-1	3
Oc1c(Cl)cc(Cl)c2c1NCCC2	5µM*	-3%	3.2µM*	?	4
CC(=O)Nc1nnc(C2=COCCO2)o1	0%	-2%	2%	-1	-4
Cc1nn2c(NCc3ccccn3)c3c(nc2c1-c1ccccc1)CCC3	0.56µM*	9%	0.1µM*	-5	-9
CCC1=C(OC(=O)N(CC)CC)N2C(=O)OC(=NCCOC)[C@]2(C)[C@H]2C1=CC[C@H]1C(=O)N(CC(=O)OC)C(=O)[C@H]12	0%	.	-1%	.	.
Cc1cc(OCC(=O)N[C@@H](Cc2ccccc2)c2nc3ccccc3[nH]2)ccc1Cl	?	?	20µM*	3	1
CC(=O)Oc1ccc(N2C(=O)C3C(C2=O)C(C(=O)c2ccc(Cl)cc2)N2CCCC32)cc1 (stereo unspecified)	14µM*	-14%	-8%	-21	-3
C=C1CC23C[C@H]4[C@@H]5[C@@]6(C)C[C@H](OC(=O)c7ccccc7)[C@@H](OC(C)=O)[C@]57[C@@H]2[C@@H](OC(C)=O)[C@H]1[C@@H](O)[C@H]3[C@H]7N4C6	-4%[17 µM]	.	17%[16.9 µM]	.	.
CCOC(=O)Cc1ccc(NC(=O)c2ccc(C(C)(C)C)cc2)cc1	?	-17%	0.2µM*	6	13

Assay outcomes deposited in PubChem BioAssay by National Center for Advancing Translational Sciences (NCATS).
